From PubChem BioAssay (Tox21)
Records with an inconclusive call do not appear. Activity calls are given as the source filed them. Unless noted, calls come from the whole dose curve; as a rule, active = well fitted curve in the direction sought with a large enough effect in the repeat runs; inconclusive = weak or mixed curves; inactive = no such curve, though single readings can be large; an effect the other way counts as inactive or inconclusive.

Tests used:
[1] = molecular target: Luciferin 4-monooxygenase (Photinus pyralis) (UniProt P08659); experiment: qHTS assay to identify small molecule inhibitors of firefly luciferase (AID 1224835); note: nearly all actives have a fitted effect of over 25% in size; note: potency is the fitted concentration of half-maximal effect
Sequence of Luciferin 4-monooxygenase (Photinus pyralis) (P08659 whole entry, looked up): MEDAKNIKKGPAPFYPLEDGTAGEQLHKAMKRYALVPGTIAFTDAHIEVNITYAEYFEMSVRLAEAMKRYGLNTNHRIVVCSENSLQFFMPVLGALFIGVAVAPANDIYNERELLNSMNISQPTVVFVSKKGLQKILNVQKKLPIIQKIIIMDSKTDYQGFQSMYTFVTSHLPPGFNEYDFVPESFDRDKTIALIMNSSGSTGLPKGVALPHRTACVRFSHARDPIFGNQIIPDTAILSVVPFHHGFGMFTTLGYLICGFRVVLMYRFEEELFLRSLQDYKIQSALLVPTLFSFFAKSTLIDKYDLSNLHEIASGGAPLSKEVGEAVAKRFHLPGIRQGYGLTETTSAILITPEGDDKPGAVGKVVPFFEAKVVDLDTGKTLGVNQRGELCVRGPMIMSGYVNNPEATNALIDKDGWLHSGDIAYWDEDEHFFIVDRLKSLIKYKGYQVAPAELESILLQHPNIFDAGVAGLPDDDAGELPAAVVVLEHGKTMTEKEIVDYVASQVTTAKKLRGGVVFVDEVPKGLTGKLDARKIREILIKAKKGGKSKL
Outline: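 Biochemical qHTS: compounds run as interplate titrations against purified firefly enzyme, with D-luciferin and ATP each at its KM concentration. Light output recorded by CCD imaging.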

[2] = qHTS assay to identify small molecule agonists of the constitutive androstane receptor (CAR) signaling pathway - cell viability counter screen (AID 1224836); note: nearly all actives have a fitted effect of over 45% in size
Outline: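 23 h treatment, 37 C, 5% CO2. Cell line: HepG2 stably expressing hCAR with a CYP2B6-2.2kb construct. Co-treatment: PK11195, 0.75 uM final. Read-out: CellTiter-Fluor fluorescence intensity.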

[3] = qHTS assay to identify small molecule antagonists of the constitutive androstane receptor (CAR) signaling pathway - cell viability counter screen (AID 1224837); note: nearly all actives have a fitted effect of over 45% in size
Outline: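 CITCO at 50 nM final was added alongside compounds (15 concentrations) to double-stable hCAR/CYP2B6-2.2kb HepG2 cells. Following 23 hr at 37 C, cell viability was quantified by CellTiter-Fluor fluorescence intensity.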

[4] = qHTS assay to identify small molecule antagonists of the estrogen related receptor signaling pathway with the pleiotropic PPARgamma coactivator (PGC) from Tox21 10K library - cell viability counter screen (AID 1224840; active = well fitted cell-killing curve with a large enough effect in the repeat runs, not every such curve was filed as active; note: nearly all actives have a fitted effect of over 40% in size)
Outline: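 Readout: fluorescence intensity from CellTiter-Fluor after 30 min at 37 C/5% CO2. Preceded by 17.5 h treatment of PGC/ERR cells with DMSO-dissolved compounds, added 6 h post-seeding.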

[5] = qHTS assay to identify small molecule agonists of the hypoxia (HIF-1) signaling pathway - cell viability counter screen (AID 1224844; calls by dose curve; note: nearly all actives have a fitted effect of over 50% in size; note: potency is the fitted concentration of half-maximal effect)
Outline: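 In this counter screen, HRE-bla ME-180 cell viability after 17 hrs of compound exposure at 37C was read by CellTiter-Glo luminescence, multiplexed with the beta-lactamase reporter measurement.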

[6] = qHTS assay to identify small molecule agonists of H2AX (AID 1224845; active = well fitted activation curve with a large enough effect in the signal ratio in the repeat runs, not every such curve was filed as active; the % refers to the signal ratio)
Outline: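 Wild-type CHO-K1 cells, plated overnight, exposed 3hr at 37C to 15 concentrations (0.76% DMSO final). Lysed, then HTRF anti-pH2AX (S139) cryptate and anti-H2AX-d2 antibodies, 24 hr room temperature; 665/620 nm emission read.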

[7] = qHTS assay to identify small molecule agonists of the hypoxia (HIF-1) signaling pathway (AID 1224846; active = well fitted activation curve with a large enough effect in the signal ratio in the repeat runs, not every such curve was filed as active; the % refers to the signal ratio)
Outline: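 ME-180 HRE-bla reporter cells; compounds in DMSO, 17 h at 37C; read-out beta-lactamase via CCF4-AM FRET.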

[8] = qHTS assay to identify small molecule agonists of H2AX - cell viability counter screen (AID 1224847; calls by dose curve; note: top concentration of the series differs between compounds; nearly all actives have a fitted effect of over 30% in size)
Outline: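 Compounds tested at 15 concentrations were incubated 3 hr at 37C with wild-type CHO-K1 cells; cellular ATP-based luminescence (CellTiter-Glo) indicated viability.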

[9] = qHTS RealTime-Glo MT Cell Viability Assay in HepG2 cells - 24 hour (AID 1224867); note: nearly all actives have a fitted effect of over 50% in size
Outline: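 Tox21 10K library screened in qHTS format on HepG2 cells carrying RealTime-Glo reagents. Compounds were added after a 5 h preincubation, and the luminescent signal from continuous culture was measured repeatedly during 40 h treatment.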

[10] = qHTS RealTime-Glo MT Cell Viability Assay in HEK293 cells - 32 hour (AID 1224868); note: nearly all actives have a fitted effect of over 50% in size; note: potency is the fitted concentration of half-maximal effect
Outline: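 Luminescence generated by NanoLuc from substrate produced by living HEK293 cells served as the viability signal. Each value reflects the reading at its stated time point during continuous 40 h compound exposure at 37 C.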

[11] = qHTS RealTime-Glo MT Cell Viability Assay in HepG2 cells - 40 hour (AID 1224870); note: nearly all actives have a fitted effect of over 50% in size
Outline: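 HepG2 cells (600/well) mixed with RealTime-Glo MT reagent, settled 5 h at 37 C/5% CO2 before compound addition. Nonlytic NanoLuc luminescence from viable-cell prosubstrate reduction read repeatedly during 40 h treatment at 37 C.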

[12] = molecular target: Nuclear receptor subfamily 1 group I member 3 (Homo sapiens) (UniProt Q14994); experiment: qHTS assay to identify small molecule antagonists of the constitutive androstane receptor (CAR) signaling pathway (AID 1224838); note: nearly all actives have a fitted effect of over 40% in size
Sequence of Nuclear receptor subfamily 1 group I member 3 (Homo sapiens) (Q14994 whole entry, looked up): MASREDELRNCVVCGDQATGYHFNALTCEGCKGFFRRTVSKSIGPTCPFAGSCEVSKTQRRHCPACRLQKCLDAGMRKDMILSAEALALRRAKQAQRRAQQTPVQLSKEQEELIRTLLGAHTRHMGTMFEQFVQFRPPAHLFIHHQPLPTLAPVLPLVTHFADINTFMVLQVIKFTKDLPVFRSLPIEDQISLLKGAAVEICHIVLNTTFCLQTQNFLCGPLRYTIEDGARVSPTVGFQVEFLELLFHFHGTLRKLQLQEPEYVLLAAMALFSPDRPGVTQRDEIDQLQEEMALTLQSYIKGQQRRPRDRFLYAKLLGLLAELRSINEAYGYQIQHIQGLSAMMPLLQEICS
Outline: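 Inhibition of CITCO-driven (50 nM final) CYP2B6 reporter expression is measured in HepG2 cells stably carrying hCAR. Fifteen compound concentrations are applied for 24 h at 37 C, followed by luciferase luminescence.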

[13] = molecular target: Nuclear receptor subfamily 1 group I member 3 (Homo sapiens) (UniProt Q14994); experiment: qHTS assay to identify small molecule agonists of the constitutive androstane receptor (CAR) signaling pathway (AID 1224839); note: nearly all actives have a fitted effect of over 15% in size; note: potency is the fitted concentration of half-maximal effect
Outline: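 Compounds tested at 15 concentrations on HepG2 cells stably harbouring hCAR and CYP2B6-2.2kb reporter constructs, co-treated with PK11195 (0.75 uM final), 24 h at 37 C; luminescent reporter signal quantified.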

[14] = qHTS assay to identify small molecule antagonists of the estrogen related receptor signaling pathway with the pleiotropic PPARgamma coactivator (PGC) from Tox21 10K library (AID 1224841; call rule not given here; note: potency is the fitted concentration of half-maximal effect)
Outline: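 One-Glo luminescence, measured after half an hour at room temperature, quantified reporter output of PGC/ERR cells. These had been plated at 2,000 per well, incubated 6 h, dosed with compounds in DMSO, then kept 18 h at 37 C.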

[15] = qHTS assay to identify small molecule agonists of the estrogen related receptor signaling pathway with the pleiotropic PPARgamma coactivator (PGC) from Tox21 10K library (AID 1224842); note: nearly all actives have a fitted effect of over 15% in size
Outline: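 PGC/ERR reporter cell line, 2,000 cells per well, incubated 6 h at 37 C before 23 nL compound in DMSO was added. After 18 h at 37 C, One-Glo luminescence read following 30 min at room temperature.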

[16] = molecular target: Thyrotropin receptor (Homo sapiens) (UniProt P16473); experiment: qHTS assay to identify small molecule agonists of the thyroid stimulating hormone receptor (TSHR) signaling pathway (AID 1224843; calls by dose curve; note: nearly all actives have a fitted effect of over 45% in size)
Sequence of Thyrotropin receptor (Homo sapiens) (P16473 whole entry, looked up): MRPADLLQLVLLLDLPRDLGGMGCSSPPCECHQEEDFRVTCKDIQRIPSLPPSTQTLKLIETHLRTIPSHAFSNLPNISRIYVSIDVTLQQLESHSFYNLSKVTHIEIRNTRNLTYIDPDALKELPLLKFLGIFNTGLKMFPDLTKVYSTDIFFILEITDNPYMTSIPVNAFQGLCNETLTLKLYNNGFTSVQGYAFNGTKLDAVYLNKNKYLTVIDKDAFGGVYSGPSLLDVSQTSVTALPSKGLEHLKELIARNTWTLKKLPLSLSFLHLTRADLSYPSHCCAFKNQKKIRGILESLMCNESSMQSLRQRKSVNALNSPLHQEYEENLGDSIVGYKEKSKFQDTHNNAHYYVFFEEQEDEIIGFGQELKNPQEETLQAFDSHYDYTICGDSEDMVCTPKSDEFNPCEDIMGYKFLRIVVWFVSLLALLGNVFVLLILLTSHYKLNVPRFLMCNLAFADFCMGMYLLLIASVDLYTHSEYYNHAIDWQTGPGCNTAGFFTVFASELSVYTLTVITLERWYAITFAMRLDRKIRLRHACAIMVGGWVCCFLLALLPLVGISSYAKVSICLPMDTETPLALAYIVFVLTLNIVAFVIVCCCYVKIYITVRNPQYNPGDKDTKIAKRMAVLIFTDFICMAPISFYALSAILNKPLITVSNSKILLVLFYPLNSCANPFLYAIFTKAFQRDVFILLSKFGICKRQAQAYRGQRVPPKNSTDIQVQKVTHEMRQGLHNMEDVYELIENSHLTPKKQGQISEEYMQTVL
Outline: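 Agonist-mode screen: TSHR HEK293 cells received test chemicals for half an hour at room temperature, then HTRF cAMP detection reagents for one hour prior to fluorescence measurement. Each chemical ran as a 15-concentration series, triplicated.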

[17] = qHTS assay to identify small molecule antagonists of the estrogen related receptor (ERR) signaling pathway from Tox21 library (AID 1224848); note: nearly all actives have a fitted effect of over 50% in size; note: potency is the fitted concentration of half-maximal effect
Outline: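 Quantitative high-throughput format: ERR reporter cells (2,000/well) pre-incubated 6 h, treated 18 h at 37 C with compounds in DMSO alongside positive and negative controls, then read by ONE-Glo luminescence.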

[18] = qHTS assay to identify small molecule agonists of the estrogen related receptor (ERR) signaling pathway from Tox21 library (AID 1224849; calls by dose curve; note: nearly all actives have a fitted effect of over 15% in size); details: ERR reporter cell line, ONE-Glo luciferase, 18 h; at 92.4 µM (top of the series) unless noted
Outline: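 Luciferase activity in ERR pathway reporter cells served as the agonist readout; exposure lasted 18 h at 37 C, with ONE-Glo detection after 30 min at room temperature.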

[19] = A CellTox Green Cytotoxicity Assay to monitor cytotoxicity in HEK293 cells - 0 hour (AID 1224869); note: nearly all actives have a fitted effect of over 50% in size
Outline: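 Real-time, in one plate: 600 HEK293 cells/well with dead-cell DNA dye, pinned compound after 5 h, 37 C incubation over 40 h; viable cells give no appreciable fluorescence.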
% is set by controls: 0 for no effect and ±100 for the full control effect.

CCCC[N+]1(C)CCCC1 (tested in a mixture with another compound)
inactive: Potency [1] | Potency [2] | Potency [3] | Potency [4] | Potency [5] | Potency [6] | Potency [7] | Potency [8] | Potency [9] | Potency [10] | Potency [11]

CCCCON=O
active: Potency [14] 49.8 µM
inactive: Potency [1] | Potency [2] | Potency [3] | Potency [12] | Potency [13] | Potency [4] | Potency [15] | Potency [16] | Potency [6] | Potency [7] | Potency [17] | activity change, positive = activation [18] -4.4% | Potency [9] | Potency [10] | Potency [19] | Potency [11]

CCOP(=S)(NC(C)C)Oc1ccccc1C(=O)OC(C)C (stereo unspecified)
active: Potency [13] 7.7 µM | Potency [14] 30.6 µM | Potency [5] 6.16 µM | Potency [17] 30.6 µM | Potency [10] 43.6 µM
inactive: Potency [1] | Potency [2] | Potency [3] | Potency [15] | Potency [16] | Potency [6] | activity change, positive = activation [18] -39.6% | Potency [19]

Nc1ccc(Cl)cc1C(=O)c1ccccc1F
active: Potency [13] 23.7 µM
inactive: Potency [1] | Potency [2] | Potency [3] | Potency [12] | Potency [14] | Potency [16] | Potency [5] | Potency [6] | Potency [7] | Potency [8] | Potency [17] | activity change, positive = activation [18] 7.6% [at 42.5 µM] | Potency [10] | Potency [19] | Potency [11]

C[C@]12Cc3cn[nH]c3C[C@@H]1CC[C@@H]1[C@@H]2CC[C@@]2(C)[C@H]1CC[C@]2(C)O
inactive: Potency [1] | Potency [2] | Potency [3] | Potency [12] | Potency [13] | Potency [4] | Potency [15] | Potency [16] | Potency [8] | activity change, positive = activation [18] -42.2% [at 42.5 µM] | Potency [9] | Potency [11]
active: Potency [5] 8.49 µM | Potency [17] 26.6 µM

O=C(CCCCl)c1ccc(F)cc1
inactive: Potency [2] | Potency [3] | Potency [12] | Potency [4] | Potency [14] | Potency [15] | Potency [16] | Potency [5] | Potency [6] | Potency [7] | Potency [8] | Potency [17] | activity change, positive = activation [18] 7.87% [at 42.5 µM] | Potency [9] | Potency [10] | Potency [11]
active: Potency [1] 15.5 µM

Clc1cc(Cl)c(-c2cc(Cl)c(Cl)cc2Cl)cc1Cl
inactive: Potency [1] | Potency [2] | Potency [3] | Potency [12] | Potency [4] | Potency [5] | Potency [6] | Potency [7] | Potency [8] | Potency [9] | Potency [11]

CCCN
inactive: Potency [1] | Potency [2] | Potency [3] | Potency [4] | Potency [16] | Potency [5] | Potency [6] | Potency [8] | Potency [9] | Potency [10] | Potency [19] | Potency [11]
